Compound activity (PubChem BioAssay)
Only some compounds are listed: those with a hit (about 17% of all), similar ones and a draw of the others.
DT40 TDP1 no CPT = qHTS for Inhibitors of human tyrosyl-DNA phosphodiesterase 1 (TDP1): qHTS in cells in absence of CPT; actives 15% (n = 420,000); Potency, µM (titrated, usually from 46.2 µM), for the others: top-dose activity change, negative = growth inhibition, hits mostly inhibitors; DT40 Tdp1-/- hTDP1 cells, no CPT, ATP luminescence, 48 h; further: on the % scale 0 is the no-effect control and ±100 the full control effect; nearly all actives have a fitted effect of over 55% in size
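Growth of hTDP1-complemented DT40 Tdp1-knockout cells is measured by ATP luminescence after at least 48 hr compound exposure at 37 °C, with DMSO substituting for the 20 nM CPT used in the parallel screen.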
ClpP mod = qHTS Assay for Activators of ClpP. actives 1.9% (n = 340,000). ATP-dependent Clp protease proteolytic subunit (Bacillus subtilis (strain 168)), P80244. AID 651965, 2013. Potency, µM (titrated, usually from 57.5 µM), inactives show at the highest dose activity change, negative = active. purified B. subtilis ClpP, FRET peptide cleavage, 20 min; active means well fitted falling curve with a large enough effect; inconclusive means small, poorly fitted or top-dose-only effect; inactive means no such curve, though single readings can be large or run the other way; further: the source files actives as falling curves though it sought activators and does not explain the sign; nearly all actives have a fitted effect of over 65% in size
Target sequence (P80244 whole entry, looked up): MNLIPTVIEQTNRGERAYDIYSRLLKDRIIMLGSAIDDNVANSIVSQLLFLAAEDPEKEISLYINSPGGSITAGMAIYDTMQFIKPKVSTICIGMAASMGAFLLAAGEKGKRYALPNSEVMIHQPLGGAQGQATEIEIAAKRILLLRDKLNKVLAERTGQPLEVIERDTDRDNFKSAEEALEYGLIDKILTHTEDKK
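Purified B. subtilis ClpP, 10 microg/mL final in Tris/HCl pH8 with KCl, BSA, glycerol and Tween-20, cleaved an Abz/nitrotyrosine-quenched decapeptide. Fluorescence (ex 320, em 430) was read at 0 and 20 min at room temperature. Delta was normalized to 5.8 microM ADEP and DMSO/no-enzyme controls.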
TDP1 inh = inhibitors of human tyrosyl-DNA phosphodiesterase TDP1; Q9NUW8; recombinant TDP1, AlphaScreen DNA substrate cleavage; Potency, µM (doses to about 130 µM), for the others: at the highest dose activity change, negative = inhibition, actives largely listed as inhibitors; actives 0.28% (n = 350,000); further: on the % scale 0 is the no-effect control and ±100 the full control effect; nearly all actives have a fitted effect of over 40% in size
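Tdp1 1 nM final; 15 min RT w/ cpd; substrate 15 nM, 5 min; beads 10 ug/ml, 10 min; AlphaScreen read. Neg ctrl: no enzyme.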
DT40 TDP1 CPT = DT40-hTDP1 cell growth loss with CPT; chicken DT40 Tdp1-/-;hTDP1 cells + 20 nM CPT, ATP luminescence, 48 h; Potency, µM (highest dose often 46.2 µM), for inactives: at the highest dose activity change, negative = growth inhibition, usual class: inhibitors; actives 12% (n = 420,000); AID 686979; further: on the % scale 0 is the no-effect control and ±100 the full control effect; nearly all actives have a fitted effect of over 55% in size
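Chicken DT40 Tdp1-/- cells stably complemented with human TDP1 were seeded at 400 cells/well in medium containing 20 nM camptothecin, exposed to pin-transferred compounds, and grown at 37 °C for at least 48 hr. Viability was read as ATP luminescence.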
Active calls of the source: *; ? = inconclusive; / = no result given; [ ] = remark or other dose. Unless noted, the call rests on the fitted dose curve; in most records, active means well fitted curve in the direction sought with a large enough effect; inconclusive means small, poorly fitted or top-dose-only effect, or another doubt; inactive means no such curve, though single readings can be large; an effect the other way counts as inactive or inconclusive. Potency means the concentration at half of the fitted maximal effect.

SMILES | DT40 TDP1 no CPT | ClpP mod | TDP1 inh | DT40 TDP1 CPT
O=C(NNC(=S)NC1CCCCC1)c1ccc(Cl)s1 | 14.6µM* | 0.8% | 5.1% | -23.6%
Cc1ccccc1-c1cccc([C@@H]2C[C@H]3[C@H](CON3C)CN2Cc2ccccc2)c1 | 16.4µM* | 0.4% | / | 23.1µM*
Cc1ccc(Nc2nc(N3CCOCC3)nc(N3CCOCC3)n2)cc1C | 13µM* | -1.2% | 8.6% | 13µM*
Cc1cc(N=Cc2c(O)n(-c3cccc(C(F)(F)F)c3)c(=O)c3ccccc23)no1 | 23.1µM* | -0.5% | 5.1% | 18.4µM*
CCc1nc(SCC(=O)Nc2cc(C)on2)c2c(C)c(C)sc2n1 | -7.2% | 0.4% | 7.3% | -28.8%
Cc1c(C(=O)NCc2ccc3c(c2)OCCO3)sc(=O)n1Cc1ccc(C(=O)N(C)C)cc1 | ? | 1.7% | / | ?
COc1ccccc1C1NC(c2ccc3c(c2)OCO3)=CC(c2ccccc2O)N1 (centres undefined) | 10µM* | -12.7% | 1.5% | 11.2µM*
Cc1cc(=O)n(-c2ccc3ccccc3n2)[nH]1 | 20.6µM* | -2.1% | 9.8% | 18.4µM*
COc1cc(OC)cc(C(=O)NCCSC2CCCCC2)c1 | -14.9% | / | -3.1% | -13.2%
COc1ccccc1C(=O)NCC(=O)N/N=C/c1cn[nH]c1-c1ccccc1 | ? | / | 5.4% | -27.1%
Cc1ccc(-c2nc3c4ccccc4n(CC(=O)N4CCN(c5ccccc5F)CC4)c(=O)n3n2)cc1 | -12.2% | -2.2% | -2.6% | -16.8%
Cc1cc(CNC(=O)COC(=O)Cn2[nH]c(=O)c3ccccc3c2=O)cc(C)c1O | 2.1% | -3.2% | 0.5% | ?
Cc1ccc(C(=O)NCC(c2cccs2)S(=O)(=O)c2cccs2)cc1C (centres undefined) | 20.6µM* | 0.4% | 5.2% | 11.6µM*
Cc1ccc2c3c(cccc13)-c1ccccc1C2=O | ? | -2.1% | -1.1% | -29.0%
Cc1ccc(-c2nnc(N3CCN(C(=O)c4cccs4)CC3)c3ccccc23)cc1 | 23.1µM* | 1.4% | 2.6% | ?
O=S1(=O)NC(CC2=CCCCC2)C2CCCCC2O1 (centres undefined) | -25.2% | 1.6% | / | 7.31µM*
Cc1ccc(Cl)cc1NC(=O)C1CCN(C(=O)c2cnn(-c3ccccc3)c2-n2cccc2)CC1 | 20.6µM* | 1.4% | 7.6% | -29.9%
CCC(=O)N1CCN(c2ccccc2NC(=O)Cc2ccccc2)CC1 | -17.6% | -2.5% | 9.1% | ?
COc1cccc(CNc2nc3cc(-c4ccc(F)cc4)sc3c(=O)n2C)c1OC | 16.4µM* | ? | / | 25.9µM*
O=C(NCC1([N+](=O)[O-])CN(C(=O)c2ccccc2)CN(C(=O)c2ccccc2)C1)c1ccccc1 | 10.1% | / | 3.0% | 12.5%
CCOc1ccc(Cn2nnc(C(=O)NCCc3ccccc3)c2N)cc1 | -8.4% | 2.2% | -2.0% | 1.3%
OCCNc1ncnc2c1ncn2[C@H]1CN(Cc2ccco2)C[C@@H](CO)O1 | 0.0% | -4.9% | / | 16.0%
O=C(NC1CCCCC1)C(c1ccncc1)N(Cc1ccccc1)C(=O)c1ccc(-c2ccccc2)[nH]1 (centres undefined) | ? | ? | 9.3% | 16.4µM*
Cc1ccc(C(=O)NNC(=O)CCCCC(=O)NNC(=O)c2ccc(C)cc2)cc1 | 4.5% | / | ? | 19.1%
O=C(O)C(=O)/C(=C\c1cccc2ccccc12)c1ccc2ccccc2n1 | 18.4µM* | 15.8µM* | 2.0% | ?
SMILES | DT40 TDP1 no CPT | ClpP mod | TDP1 inh | DT40 TDP1 CPT
CC(Oc1cccc(Cl)c1)C(=O)Nc1cc(=O)n(C)c(=O)n1C (centres undefined) | 13µM* | 0.4% | -1.1% | ?
O=[N+]([O-])c1cccc(-c2ccc(C(=S)N3CCOCC3)o2)c1 | ? | / | 5.9% | -7.5%
COC(=O)[C@]12CCCCC=C1N(Cc1cccc3ccccc13)C(=O)[C@H](CC(=O)NCCC(C)C)C2 | 14.6µM* | -3.5% | / | 18.4µM*
COc1cccc(/C=N/Nc2nc3ccccc3n3cnnc23)c1O | 5.8µM* | -0.3% | 8.3% | 5.8µM*
CCCCC12CN3CC(C)(CN(C1)C3c1ccc(OCc3ccccc3)cc1)C2=O (centres undefined) | ? | 1.0% | 2.3% | ?
CCOc1ccc(NC2c3ccccc3C(=O)N2Cc2ccco2)cc1 (centres undefined) | 11.6µM* | 0.2% | 2.6% | 16.4µM*
COc1ccc(C(N)c2csc(Nc3ccc(C(=O)NCCCO)cn3)n2)cc1 (centres undefined) | ? | 28.2µM* | / | ?
O=C(Nc1ccc(Nc2ccccc2)cc1)Nc1ccccc1Cl | 7.31µM* | -8.7% | 9.4% | 18.4µM*
COc1ccccc1-c1cc(C(F)(F)F)nc(S(=O)(=O)CCCC(=O)NC(C)C)n1 | 3.26µM* | -4.6% | -1.5% | 2.31µM*
COC(=O)/C(C#N)=C(/Nc1ccc(F)c(Cl)c1)C(F)(F)F | -1.4% | / | / | 14.3%
COc1ccnc(N=CNOCc2ccc(C)cc2)c1C#N | -17.4% | 1.2% | -2.2% | -4.2%
CCCCCCN1C[C@H](n2cc(-c3ccc(F)cc3)nn2)[C@@H](O)C[C@@H]1c1ccccc1 | ? | -0.7% | / | ?
O=C(CCl)N1CCN(C(=O)C2COc3ccccc3O2)CC1 (centres undefined) | 3.66µM* | / | 0.1% | ?
COc1ccc(O)c(/C=N/NC(=O)c2ccc(N3CCCC3=O)cc2)c1 | 23.1µM* | / | 5.4% | 13µM*
CC(=O)C1=C(c2ccc(Br)cc2)C(=O)c2ccccc2C1=O | 1.46µM* | -0.8% | 13.2% | 1.3µM*
CCOc1ccc(C(=O)NCc2nc(-c3ccc(Cl)cc3)no2)cc1OCC | ? | -0.5% | -8.6% | -18.7%
O=C(NCCc1csc(-c2cccnc2)n1)c1ccccc1Br | -25.8% | -17.0% | / | -25.9%
CCOc1ccc(NC(=O)Cn2c(=O)oc3cc(Cl)ccc32)cc1 | ? | -5.5% | / | ?
O=C(O)C(=O)/C(=C\c1ccccc1)c1ccc2ccccc2n1 | -13.5% | ? | -1.8% | -4.0%
O=C1C=C(c2ccccc2)C[C@@H](c2ccc3c(c2)OCO3)C1 | -25.0% | 0.2% | 0.4% | -15.4%
CCCN(CCC)CCCNC(=O)c1ccc2c(Cl)c3c(nc2c1)CCC3 | 18.4µM* | -1.6% | / | ?
COc1ccccc1C(=O)N/C(=C\c1ccc(Br)cc1)C(=O)NCCO | -15.7% | -0.3% | 5.2% | 5.2%
